Results reported in PMC7862700, “An all-to-all approach to the identification of sequence-specific readers for epigenetic DNA modifications on cytosine”.

Key:
Assay in all cases: DAPPL (digital affinity profiling via proximity ligation, sequencing); 10 mM Tris-HCl pH 7.5, 50 mM NaCl, 1 mM DTT, 4% glycerol, room temperature, 30 min; GST-TFs on glutathione beads, 16-mer random dsDNA library, 0.1% formaldehyde crosslink after washing; high values mean tight binding
FEV = molecular target: T1, FEV (Homo sapiens, UniProt Q99581 1-238); conditions: protein: recombinant; tags: N-terminal GST; dsDNA, one strand shown
T1 sequence: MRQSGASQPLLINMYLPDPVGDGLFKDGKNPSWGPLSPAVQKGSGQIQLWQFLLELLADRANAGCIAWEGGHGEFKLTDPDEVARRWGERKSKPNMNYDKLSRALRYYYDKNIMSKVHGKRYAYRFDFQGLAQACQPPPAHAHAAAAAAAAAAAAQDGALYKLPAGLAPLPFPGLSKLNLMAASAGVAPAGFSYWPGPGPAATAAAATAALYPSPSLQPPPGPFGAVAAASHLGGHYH
Summary of the method: (§1)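 Binding signal is each hexamer's read frequency for a factor divided by its frequency in the tag-only sample. The factors were GST-fused human transcription factors from yeast, captured on glutathione beads, DNA-barcoded and pooled with that sample. Pools were incubated with 200 nmole of a random double-stranded 16-mer DNA library in Tris/NaCl/DTT/glycerol buffer at room temperature for 30 min, then washed, crosslinked with 0.1% formaldehyde, proximity-ligated with BsaI/T4 ligase (1 h, 37 °C), PCR-amplified and sequenced on an Illumina NextSeq500.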

ETV5 = ETV5 (Homo sapiens, UniProt P41161 1-510); conditions: protein: recombinant; tags: N-terminal GST; dsDNA, one strand shown
Chain of ETV5 (P41161 whole entry): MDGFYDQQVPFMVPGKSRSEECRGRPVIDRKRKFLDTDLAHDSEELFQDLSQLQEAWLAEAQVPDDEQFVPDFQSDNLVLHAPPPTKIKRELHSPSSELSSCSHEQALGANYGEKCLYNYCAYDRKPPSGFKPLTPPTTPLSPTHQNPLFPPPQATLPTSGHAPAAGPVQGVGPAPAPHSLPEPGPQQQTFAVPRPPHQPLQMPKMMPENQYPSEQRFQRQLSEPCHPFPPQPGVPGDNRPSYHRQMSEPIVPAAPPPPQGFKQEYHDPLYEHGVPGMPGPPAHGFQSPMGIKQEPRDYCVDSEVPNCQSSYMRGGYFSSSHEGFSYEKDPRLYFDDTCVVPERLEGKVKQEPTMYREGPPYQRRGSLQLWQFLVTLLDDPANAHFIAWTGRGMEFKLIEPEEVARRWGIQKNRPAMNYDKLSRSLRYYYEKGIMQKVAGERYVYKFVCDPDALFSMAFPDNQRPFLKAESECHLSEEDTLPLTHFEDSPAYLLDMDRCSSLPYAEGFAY
Summary of the method: as §1

HSF1 = HSF1 (Homo sapiens, UniProt Q00613 1-529); conditions: protein: recombinant; tags: N-terminal GST; chain copies: 3; dsDNA, one strand shown
Chain of HSF1 (Q00613 whole entry): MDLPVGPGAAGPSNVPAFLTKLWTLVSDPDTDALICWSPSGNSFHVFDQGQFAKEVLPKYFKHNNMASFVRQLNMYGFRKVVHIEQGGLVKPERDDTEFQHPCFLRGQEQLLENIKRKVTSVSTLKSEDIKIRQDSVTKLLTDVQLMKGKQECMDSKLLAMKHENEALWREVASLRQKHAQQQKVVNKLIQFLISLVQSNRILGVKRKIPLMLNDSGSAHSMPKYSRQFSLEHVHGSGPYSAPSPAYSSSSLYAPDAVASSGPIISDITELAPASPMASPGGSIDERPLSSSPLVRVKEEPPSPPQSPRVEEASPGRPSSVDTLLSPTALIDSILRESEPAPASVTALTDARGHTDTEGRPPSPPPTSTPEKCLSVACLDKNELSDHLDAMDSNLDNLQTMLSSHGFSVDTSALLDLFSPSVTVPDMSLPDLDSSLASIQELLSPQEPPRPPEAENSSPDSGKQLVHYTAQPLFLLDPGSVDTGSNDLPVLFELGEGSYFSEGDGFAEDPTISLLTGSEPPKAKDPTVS
Summary of the method: as §1

SPIC = molecular target: T2, SPIC (Homo sapiens, UniProt Q8N5J4 1-248); conditions: protein: recombinant; tags: N-terminal GST; dsDNA, one strand shown
T2 sequence: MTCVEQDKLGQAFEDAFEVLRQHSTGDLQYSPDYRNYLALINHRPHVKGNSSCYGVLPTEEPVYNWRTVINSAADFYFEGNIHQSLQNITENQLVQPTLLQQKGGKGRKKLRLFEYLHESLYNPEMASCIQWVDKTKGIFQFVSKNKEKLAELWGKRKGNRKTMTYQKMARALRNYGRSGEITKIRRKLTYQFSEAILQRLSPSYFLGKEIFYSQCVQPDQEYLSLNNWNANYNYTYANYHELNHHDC
Summary of the method: as §1

ELF4 = ELF4 (Homo sapiens, UniProt Q99607 1-663); conditions: protein: recombinant; tags: N-terminal GST; dsDNA, one strand shown
Chain of ELF4 (Q99607 whole entry): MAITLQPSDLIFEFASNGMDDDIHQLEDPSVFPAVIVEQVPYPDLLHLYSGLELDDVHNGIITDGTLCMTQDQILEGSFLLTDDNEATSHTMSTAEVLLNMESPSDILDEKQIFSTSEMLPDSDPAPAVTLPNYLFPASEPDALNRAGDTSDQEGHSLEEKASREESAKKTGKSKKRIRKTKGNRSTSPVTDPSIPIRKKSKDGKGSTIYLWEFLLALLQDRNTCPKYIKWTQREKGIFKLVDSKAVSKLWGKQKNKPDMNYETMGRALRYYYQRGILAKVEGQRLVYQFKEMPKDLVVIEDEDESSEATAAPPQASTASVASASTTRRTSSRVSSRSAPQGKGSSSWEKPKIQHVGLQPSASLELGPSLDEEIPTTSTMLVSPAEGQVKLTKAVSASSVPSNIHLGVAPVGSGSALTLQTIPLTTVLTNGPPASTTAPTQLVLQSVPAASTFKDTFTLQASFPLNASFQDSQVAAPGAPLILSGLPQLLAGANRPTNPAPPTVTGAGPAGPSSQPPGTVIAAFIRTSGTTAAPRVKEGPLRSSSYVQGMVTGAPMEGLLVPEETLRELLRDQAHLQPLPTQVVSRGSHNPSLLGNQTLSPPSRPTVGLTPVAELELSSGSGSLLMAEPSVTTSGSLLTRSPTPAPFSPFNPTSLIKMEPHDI
Summary of the method: as §1

ELK4 = molecular target: T3, ELK4 (Homo sapiens, UniProt P28324-2 1-405); conditions: protein: recombinant; tags: N-terminal GST; dsDNA, one strand shown
T3 sequence: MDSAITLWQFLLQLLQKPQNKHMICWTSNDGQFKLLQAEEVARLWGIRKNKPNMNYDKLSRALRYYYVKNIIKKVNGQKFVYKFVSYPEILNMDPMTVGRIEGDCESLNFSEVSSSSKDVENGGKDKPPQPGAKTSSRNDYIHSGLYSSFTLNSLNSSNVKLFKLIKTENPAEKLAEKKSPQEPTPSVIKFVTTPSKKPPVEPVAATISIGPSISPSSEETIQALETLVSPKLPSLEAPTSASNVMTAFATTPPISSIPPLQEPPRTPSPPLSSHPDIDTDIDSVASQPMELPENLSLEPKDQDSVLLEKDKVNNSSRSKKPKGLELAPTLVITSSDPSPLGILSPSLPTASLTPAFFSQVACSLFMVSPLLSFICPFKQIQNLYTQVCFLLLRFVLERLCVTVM
Summary of the method: as §1

ETV2 = molecular target: T4, ETV2 (Homo sapiens, UniProt O00321 1-342); conditions: protein: recombinant; tags: N-terminal GST; dsDNA, one strand shown
T4 sequence: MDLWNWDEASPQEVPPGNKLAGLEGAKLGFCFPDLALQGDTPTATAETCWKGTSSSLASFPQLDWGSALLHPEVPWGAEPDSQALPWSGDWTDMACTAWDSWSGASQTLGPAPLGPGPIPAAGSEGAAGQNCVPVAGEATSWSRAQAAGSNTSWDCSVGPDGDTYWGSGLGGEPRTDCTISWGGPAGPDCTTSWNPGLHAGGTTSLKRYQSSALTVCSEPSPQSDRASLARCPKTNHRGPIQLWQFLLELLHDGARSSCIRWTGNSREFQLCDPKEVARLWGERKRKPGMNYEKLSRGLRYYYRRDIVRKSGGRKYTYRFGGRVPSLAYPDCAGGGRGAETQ
Summary of the method: as §1

ELF3 = molecular target: T5, ELF3 (Homo sapiens, UniProt P78545 1-371); conditions: protein: recombinant; tags: N-terminal GST; dsDNA, one strand shown
T5 sequence: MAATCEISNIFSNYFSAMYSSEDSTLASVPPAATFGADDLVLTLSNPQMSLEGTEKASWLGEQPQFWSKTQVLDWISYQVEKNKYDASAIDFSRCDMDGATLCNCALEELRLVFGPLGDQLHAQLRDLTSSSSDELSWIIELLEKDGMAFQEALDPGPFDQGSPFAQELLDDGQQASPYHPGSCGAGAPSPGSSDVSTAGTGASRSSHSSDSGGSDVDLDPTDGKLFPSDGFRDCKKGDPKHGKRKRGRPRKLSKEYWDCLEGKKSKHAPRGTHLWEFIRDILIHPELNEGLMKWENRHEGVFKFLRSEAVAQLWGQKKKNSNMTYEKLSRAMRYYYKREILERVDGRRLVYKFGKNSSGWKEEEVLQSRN
Summary of the method: as §1

CRX = CRX (Homo sapiens, UniProt O43186 1-299); conditions: protein: recombinant; tags: N-terminal GST; dsDNA, one strand shown
Chain of CRX (O43186 whole entry): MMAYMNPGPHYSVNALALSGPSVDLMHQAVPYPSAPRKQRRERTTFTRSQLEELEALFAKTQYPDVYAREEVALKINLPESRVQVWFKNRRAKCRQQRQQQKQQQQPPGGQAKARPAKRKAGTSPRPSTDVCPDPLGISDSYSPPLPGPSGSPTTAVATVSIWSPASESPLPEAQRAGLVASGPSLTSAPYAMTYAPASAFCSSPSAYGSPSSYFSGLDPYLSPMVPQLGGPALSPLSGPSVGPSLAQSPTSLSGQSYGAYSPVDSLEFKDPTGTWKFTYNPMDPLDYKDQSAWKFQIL
Summary of the method: as §1

ETV1 = ETV1 (Homo sapiens, UniProt P50549 1-477); conditions: protein: recombinant; tags: N-terminal GST; dsDNA, one strand shown
Chain of ETV1 (P50549 whole entry): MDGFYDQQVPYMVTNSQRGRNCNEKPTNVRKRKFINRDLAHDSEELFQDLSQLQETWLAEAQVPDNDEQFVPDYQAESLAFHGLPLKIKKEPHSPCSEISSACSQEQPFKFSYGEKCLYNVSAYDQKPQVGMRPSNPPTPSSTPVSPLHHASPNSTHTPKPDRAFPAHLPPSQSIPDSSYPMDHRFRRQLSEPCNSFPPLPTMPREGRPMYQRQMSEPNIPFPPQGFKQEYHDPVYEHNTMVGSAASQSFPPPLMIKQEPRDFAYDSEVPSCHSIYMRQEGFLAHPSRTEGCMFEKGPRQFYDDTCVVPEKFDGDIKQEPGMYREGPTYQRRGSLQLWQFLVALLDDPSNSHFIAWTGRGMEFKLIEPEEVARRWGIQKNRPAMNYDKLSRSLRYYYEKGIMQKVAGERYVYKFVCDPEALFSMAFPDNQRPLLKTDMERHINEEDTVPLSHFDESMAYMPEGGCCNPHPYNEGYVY
Summary of the method: as §1

ERF = molecular target: T6, ERF (Homo sapiens, UniProt P50548 1-548); conditions: protein: recombinant; tags: N-terminal GST; dsDNA, one strand shown
T6 sequence: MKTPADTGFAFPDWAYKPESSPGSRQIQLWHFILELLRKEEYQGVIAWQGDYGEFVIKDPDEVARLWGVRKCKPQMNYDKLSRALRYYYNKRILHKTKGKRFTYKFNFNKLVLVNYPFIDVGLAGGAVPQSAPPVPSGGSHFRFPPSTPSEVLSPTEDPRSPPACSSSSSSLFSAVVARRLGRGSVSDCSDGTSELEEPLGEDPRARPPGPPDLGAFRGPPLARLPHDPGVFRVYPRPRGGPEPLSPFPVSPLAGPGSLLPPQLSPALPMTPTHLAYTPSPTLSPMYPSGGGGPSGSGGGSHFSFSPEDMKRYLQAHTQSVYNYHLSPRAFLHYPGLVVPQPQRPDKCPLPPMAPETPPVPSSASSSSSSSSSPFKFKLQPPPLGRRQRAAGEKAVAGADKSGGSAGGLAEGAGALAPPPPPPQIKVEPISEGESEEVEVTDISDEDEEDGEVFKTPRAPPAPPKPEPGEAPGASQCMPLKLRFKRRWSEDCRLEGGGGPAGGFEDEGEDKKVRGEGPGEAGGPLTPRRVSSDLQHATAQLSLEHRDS
Summary of the method: as §1

ETV3L = molecular target: T7, ETV3L (Homo sapiens, UniProt Q6ZN32 1-361); conditions: protein: recombinant; tags: N-terminal GST; dsDNA, one strand shown
T7 sequence: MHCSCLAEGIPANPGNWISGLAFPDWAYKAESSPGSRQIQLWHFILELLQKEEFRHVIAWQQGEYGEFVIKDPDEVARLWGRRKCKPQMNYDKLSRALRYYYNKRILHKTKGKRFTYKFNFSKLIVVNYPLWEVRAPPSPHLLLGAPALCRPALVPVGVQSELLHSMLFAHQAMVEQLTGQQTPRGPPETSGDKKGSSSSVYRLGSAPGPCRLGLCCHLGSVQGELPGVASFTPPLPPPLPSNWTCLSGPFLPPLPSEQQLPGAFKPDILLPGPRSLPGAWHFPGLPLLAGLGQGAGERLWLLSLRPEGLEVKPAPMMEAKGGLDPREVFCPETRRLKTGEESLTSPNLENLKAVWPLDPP
Summary of the method: as §1

ETS2 = molecular target: T8, ETS2 (Homo sapiens, UniProt P15036 1-469); conditions: protein: recombinant; tags: N-terminal GST; dsDNA, one strand shown
T8 sequence: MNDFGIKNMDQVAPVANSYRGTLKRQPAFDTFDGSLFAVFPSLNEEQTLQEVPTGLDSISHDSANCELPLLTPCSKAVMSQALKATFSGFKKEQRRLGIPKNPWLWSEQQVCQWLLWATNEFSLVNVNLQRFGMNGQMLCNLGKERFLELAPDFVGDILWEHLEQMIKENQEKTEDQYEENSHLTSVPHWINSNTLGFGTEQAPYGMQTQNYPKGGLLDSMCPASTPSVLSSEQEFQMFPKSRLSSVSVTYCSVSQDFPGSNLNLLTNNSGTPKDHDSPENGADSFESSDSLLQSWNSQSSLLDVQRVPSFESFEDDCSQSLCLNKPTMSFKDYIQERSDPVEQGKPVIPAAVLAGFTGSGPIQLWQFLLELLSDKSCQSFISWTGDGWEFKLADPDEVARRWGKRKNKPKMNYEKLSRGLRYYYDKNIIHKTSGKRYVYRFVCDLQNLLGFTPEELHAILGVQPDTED
Summary of the method: as §1

SPDEF = molecular target: T9, SPDEF (Homo sapiens, UniProt O95238 1-335); conditions: protein: recombinant; tags: N-terminal GST; dsDNA, one strand shown
T9 sequence: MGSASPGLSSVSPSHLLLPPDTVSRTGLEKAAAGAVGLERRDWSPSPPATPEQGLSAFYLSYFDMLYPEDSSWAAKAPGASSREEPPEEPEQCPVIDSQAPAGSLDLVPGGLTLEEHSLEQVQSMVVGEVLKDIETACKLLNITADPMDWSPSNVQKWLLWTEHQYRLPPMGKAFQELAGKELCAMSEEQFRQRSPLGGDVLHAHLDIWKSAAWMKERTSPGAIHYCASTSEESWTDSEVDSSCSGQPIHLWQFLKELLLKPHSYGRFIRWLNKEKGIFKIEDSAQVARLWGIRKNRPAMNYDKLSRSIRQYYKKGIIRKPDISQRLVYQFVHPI
Summary of the method: as §1

ETV7 = molecular target: T10, ETV7 (Homo sapiens, UniProt Q9Y603 1-341); conditions: protein: recombinant; tags: N-terminal GST; dsDNA, one strand shown
T10 sequence: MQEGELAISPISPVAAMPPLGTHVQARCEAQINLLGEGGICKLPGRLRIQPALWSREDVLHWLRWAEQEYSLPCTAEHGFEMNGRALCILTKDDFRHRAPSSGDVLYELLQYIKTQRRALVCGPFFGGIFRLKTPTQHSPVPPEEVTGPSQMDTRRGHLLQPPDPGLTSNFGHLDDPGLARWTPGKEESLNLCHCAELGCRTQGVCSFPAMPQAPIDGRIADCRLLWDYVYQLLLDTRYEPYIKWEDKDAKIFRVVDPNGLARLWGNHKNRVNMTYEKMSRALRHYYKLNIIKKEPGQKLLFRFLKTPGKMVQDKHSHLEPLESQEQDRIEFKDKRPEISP
Summary of the method: as §1

ELF5 = molecular target: T11, ELF5 (Homo sapiens, UniProt Q9UKW6-2 1-255); conditions: protein: recombinant; tags: N-terminal GST; dsDNA, one strand shown
T11 sequence: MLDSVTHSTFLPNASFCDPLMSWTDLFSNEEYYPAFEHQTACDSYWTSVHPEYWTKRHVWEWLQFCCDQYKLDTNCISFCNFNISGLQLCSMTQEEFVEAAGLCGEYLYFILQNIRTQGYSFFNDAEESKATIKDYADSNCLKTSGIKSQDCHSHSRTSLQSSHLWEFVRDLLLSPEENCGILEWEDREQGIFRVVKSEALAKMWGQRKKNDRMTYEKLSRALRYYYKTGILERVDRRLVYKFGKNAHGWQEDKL
Summary of the method: as §1

ETV3 = molecular target: T12, ETV3 (Homo sapiens, UniProt P41162-2 1-143); conditions: protein: recombinant; tags: N-terminal GST; dsDNA, one strand shown
T12 sequence: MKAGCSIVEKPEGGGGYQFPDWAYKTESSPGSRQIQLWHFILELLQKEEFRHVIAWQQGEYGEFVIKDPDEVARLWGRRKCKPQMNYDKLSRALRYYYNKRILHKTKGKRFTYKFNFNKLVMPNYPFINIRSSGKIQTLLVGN
Summary of the method: as §1

ETV6 = ETV6 (Homo sapiens, UniProt P41212 1-452); conditions: protein: recombinant; tags: N-terminal GST; dsDNA, one strand shown
Chain of ETV6 (P41212 whole entry): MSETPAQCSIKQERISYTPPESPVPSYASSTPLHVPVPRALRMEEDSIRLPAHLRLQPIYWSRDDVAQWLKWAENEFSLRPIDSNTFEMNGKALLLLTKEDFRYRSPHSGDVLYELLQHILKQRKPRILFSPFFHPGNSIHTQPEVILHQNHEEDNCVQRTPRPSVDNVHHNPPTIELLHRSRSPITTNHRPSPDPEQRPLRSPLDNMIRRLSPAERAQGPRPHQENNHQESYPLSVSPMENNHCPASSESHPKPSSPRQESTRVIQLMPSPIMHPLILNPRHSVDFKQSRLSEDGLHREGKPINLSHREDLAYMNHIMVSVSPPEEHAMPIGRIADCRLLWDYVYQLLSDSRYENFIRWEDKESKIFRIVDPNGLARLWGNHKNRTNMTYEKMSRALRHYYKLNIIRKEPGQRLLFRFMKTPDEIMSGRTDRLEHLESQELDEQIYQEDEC
Summary of the method: as §1

TTGTGC was tested, and the binding signal (FEV) was 1.18 fold enrichment (6-mer frequency, TF over GST control), the binding signal (ETV5) was 1.17 fold enrichment (6-mer frequency, TF over GST control) and the binding signal (HSF1) was 1.07 fold enrichment (6-mer frequency, TF over GST control). For the same sequence, the binding signal (SPIC) was 1.37 fold enrichment (6-mer frequency, TF over GST control), the binding signal (ELF4) was 1.13 fold enrichment (6-mer frequency, TF over GST control) and the binding signal (ELK4) was 1.23 fold enrichment (6-mer frequency, TF over GST control). For the same sequence, the binding signal (ETV2) was 1.23 fold enrichment (6-mer frequency, TF over GST control), the binding signal (ELF3) was 1.24 fold enrichment (6-mer frequency, TF over GST control) and the binding signal (CRX) was 1.09 fold enrichment (6-mer frequency, TF over GST control). The binding signal (ETV1) was 1.09 fold enrichment (6-mer frequency, TF over GST control), the binding signal (ERF) was 1.31 fold enrichment (6-mer frequency, TF over GST control) and the binding signal (ETV3L) was 1.12 fold enrichment (6-mer frequency, TF over GST control). For the same sequence, the binding signal (ETS2) was 1.17 fold enrichment (6-mer frequency, TF over GST control), the binding signal (SPDEF) was 1.15 fold enrichment (6-mer frequency, TF over GST control) and the binding signal (ETV7) was 1.08 fold enrichment (6-mer frequency, TF over GST control). For the same sequence, the binding signal (ELF5) was 1.23 fold enrichment (6-mer frequency, TF over GST control), the binding signal (ETV3) was 1.15 fold enrichment (6-mer frequency, TF over GST control) and the binding signal (ETV6) was 1.23 fold enrichment (6-mer frequency, TF over GST control).
